# From PubChem
# Shown is part of a subset that was picked to be rich in hits.
# PD-1 reversal = reversal of PD-1 mediated T-cell inhibition; primary human CD4 T cells, PD-L1 beads, CellTiter-Glo 96 h; activation, % (no concentration beside the values); 29,000 tested, under 10 active; AID 2316; call rule not given here;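 further: 0% = median vehicle wells and 100% = positive control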
# NOMO-1 viab = STK33 inhibitor candidate reducing NOMO-1 cell viability | NOMO-1 AML viability, CellTiter-Glo luminescence, 72 h | inhibition, % (no concentration beside the values) | 37,000 compounds, 7.5% hits | AID 2330; in the data active means inhibition above about 80%; inconclusive means no clear call, values can overlap the other calls
# STK33 kin inh = inhibitors of human STK33 kinase; Q9BYT3; ADP-Glo luminescence, MBP substrate; inhibition, % at 12.5 µM; 27,000 compounds, 0.44% hits; AID 2322; in the data active means inhibition above about 20%; inconclusive means no clear call, values can overlap the other calls
# Target sequence (Q9BYT3 whole entry, looked up): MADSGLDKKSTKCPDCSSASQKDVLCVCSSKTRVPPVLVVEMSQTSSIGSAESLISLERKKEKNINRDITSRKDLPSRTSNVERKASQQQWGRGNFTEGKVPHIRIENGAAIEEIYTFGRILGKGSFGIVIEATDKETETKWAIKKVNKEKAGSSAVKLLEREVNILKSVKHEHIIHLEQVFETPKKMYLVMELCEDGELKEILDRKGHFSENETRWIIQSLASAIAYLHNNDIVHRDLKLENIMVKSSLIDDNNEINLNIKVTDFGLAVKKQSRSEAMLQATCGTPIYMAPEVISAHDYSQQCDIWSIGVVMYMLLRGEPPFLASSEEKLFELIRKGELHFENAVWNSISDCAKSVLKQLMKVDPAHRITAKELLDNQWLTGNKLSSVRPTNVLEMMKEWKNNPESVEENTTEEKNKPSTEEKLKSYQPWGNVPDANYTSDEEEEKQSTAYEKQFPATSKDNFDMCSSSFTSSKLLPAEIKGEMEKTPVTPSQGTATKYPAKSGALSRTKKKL
# * = called active by the depositor; ? = inconclusive; nt = no result given.
SMILES,PD-1 reversal,NOMO-1 viab,STK33 kin inh
CCC(Sc1nc(C)cc(=O)[nH]1)C(=O)Nc1ccccc1C#N (stereo not given),2,21,1
C[C@@H]1CN([C@H](C)CO)C(=O)c2cc(NC(=O)Cc3cn(C)c4ccccc34)ccc2O[C@@H]1CN(C)C(=O)Nc1cccc2ccccc12,-5,99*,nt
Cn1c(/C=C/C=C/N2CCCC2)nc2ccccc2c1=O,-1,121*,2
C[C@H]1CN([C@@H](C)CO)C(=O)Cc2cc(NS(=O)(=O)c3ccccc3)ccc2O[C@@H]1CN(C)CC1CCCCC1,-3,34,0
C[C@H]1CN([C@@H](C)CO)C(=O)c2cccc(NC(=O)Nc3ccc(C(F)(F)F)cc3)c2O[C@@H]1CN(C)C(=O)Nc1ccccc1,nt,79,nt
C[C@H](CO)N1C[C@H](C)[C@H](CN(C)S(=O)(=O)c2ccc(Cl)cc2)Oc2c(NS(=O)(=O)c3ccc(F)cc3)cccc2C1=O,nt,2,nt
C[C@H]1CN([C@@H](C)CO)C(=O)Cc2cc(NS(=O)(=O)c3cn(C)cn3)ccc2O[C@H]1CN(C)Cc1ccc(C(F)(F)F)cc1,2,-13,-3
Cc1ccc(S(=O)(=O)N(C)C[C@@H]2Oc3ccc(NC(=O)Nc4ccccc4)cc3CC(=O)N([C@H](C)CO)C[C@H]2C)cc1,nt,10,3
CC(C)(C)c1ccc(C(=O)N2CCN(c3ccc([N+](=O)[O-])c(NCc4cccnc4)c3)CC2)cc1,-4,111*,-1
C[C@@H]1CN([C@H](C)CO)C(=O)Cc2cc(NS(=O)(=O)c3ccc(Cl)cc3)ccc2O[C@H]1CN(C)S(=O)(=O)c1ccc(Cl)cc1,2,22,2
S=C(NCc1csc2ccccc12)NCC1CC1,-1,4,nt
Cc1ccc(S(=O)(=O)N(C)C[C@@H]2Oc3ccc(NC(=O)NC(C)C)cc3CC(=O)N([C@@H](C)CO)C[C@@H]2C)cc1,0,98*,1
C[C@H]1CN([C@@H](C)CO)C(=O)c2cccc(NC(=O)c3ccc(-c4nccs4)cc3)c2O[C@H]1CN(C)Cc1ccc(Oc2ccccc2)cc1,-2,64,nt
C[C@@H]1CN([C@H](C)CO)C(=O)c2cc(NC(=O)Cc3cn(C)c4ccccc34)ccc2O[C@H]1CN(C)Cc1ccc(C(=O)Nc2ccccc2N)cc1,0,23,nt
C=CCN1CCc2c(cc(O)c(O)c2Cl)C(c2ccccc2)C1 (stereo not given),nt,117*,0
C[C@@H]1CN([C@@H](C)CO)C(=O)c2cc(NS(=O)(=O)c3cccs3)ccc2O[C@H]1CN(C)Cc1ccc2c(c1)OCO2,0,-5,nt
CC(C)NC(=O)Nc1ccc2c(c1)C(=O)N([C@H](C)CO)C[C@H](C)[C@H](CN(C)Cc1ccncc1)OCCCC[C@@H](C)O2,1,19,0
Cc1ccc(CN(C)C[C@@H]2OCc3cn(nn3)CCCC(=O)N([C@@H](C)CO)C[C@H]2C)cc1,nt,nt,0
COc1ccc(S(=O)(=O)Nc2ccc3c(c2)CC(=O)N([C@H](C)CO)C[C@@H](C)[C@@H](CN(C)Cc2ccc(C(=O)Nc4ccccc4N)cc2)O3)cc1,-1,92*,nt
Cc1cc(C(=O)Nc2cccc3c2O[C@H](CN(C)Cc2ccc(-c4ccccc4)cc2)[C@@H](C)CN([C@@H](C)CO)C3=O)n(C)n1,1,?,nt
COC(=O)c1cc(NC(=O)CC2Sc3ccccc3NC2=O)cc(C(=O)OC)c1 (stereo not given),nt,113*,8
C[C@@H]1CN([C@H](C)CO)C(=O)Cc2cc(NC(=O)C3CCCCC3)ccc2O[C@@H]1CN(C)Cc1ccc(-c2ccccc2)cc1,-4,113*,0
C[C@@H]1CCCCO[C@@H](CN(C)Cc2ccccc2)[C@@H](C)CN([C@H](C)CO)C(=O)c2cc(NC(=O)Nc3cccc4ccccc34)ccc2O1,2,35,0
COc1ccc(S(=O)(=O)N(C)C[C@H]2Oc3ccc(NS(=O)(=O)c4c(C)noc4C)cc3C(=O)N([C@H](C)CO)C[C@H]2C)cc1,-1,26,nt
C[C@@H]1CN([C@@H](C)CO)C(=O)c2cccc(NC(=O)c3nc4ccccc4s3)c2O[C@@H]1CN(C)S(C)(=O)=O,0,29,nt
SMILES,PD-1 reversal,NOMO-1 viab,STK33 kin inh
C[C@@H]1CN([C@H](C)CO)C(=O)c2cc(NC(=O)CCC(F)(F)F)ccc2O[C@H]1CN(C)C(=O)Nc1ccc(F)cc1,2,6,1
COc1ccccc1C1CCN(S(=O)(=O)c2ccccc2Br)CC1,0,-4,nt
C[C@H]1CN([C@@H](C)CO)C(=O)Cc2cc(NC(=O)NC3CCCCC3)ccc2O[C@@H]1CN(C)Cc1ccc(Cl)c(Cl)c1,0,105*,4
C[C@H]1CN([C@@H](C)CO)C(=O)c2cccc(NC(=O)c3ccc(-c4nccs4)cc3)c2O[C@H]1CN(C)Cc1ccc(C(F)(F)F)cc1,nt,72,nt
C[C@@H]1CN([C@H](C)CO)C(=O)c2cccc(NC(=O)Nc3ccccc3)c2O[C@H]1CN(C)C(=O)Nc1ccc(C(F)(F)F)cc1,0,25,nt
C[C@H](CO)N1C[C@H](C)[C@@H](CN(C)S(=O)(=O)c2ccc(F)cc2)Oc2c(NS(=O)(=O)c3ccc(Cl)cc3)cccc2C1=O,1,47,nt
O=C(O)CNC(=O)CSc1ccccn1,2,12,nt
C[C@@H]1CN([C@@H](C)CO)C(=O)c2cc(NC(=O)Nc3ccc(C(F)(F)F)cc3)ccc2O[C@@H]1CN(C)Cc1ccc(Cl)c(Cl)c1,1,108*,nt
C[C@@H]1CN([C@@H](C)CO)C(=O)c2cc(NS(=O)(=O)c3ccc(Cl)cc3)ccc2O[C@H]1CN(C)Cc1ccc(Cl)c(Cl)c1,-1,119*,nt
C[C@@H]1CN([C@@H](C)CO)C(=O)c2cc(NC(=O)Nc3ccccc3)ccc2O[C@H]1CN(C)Cc1ccc(C(F)(F)F)cc1,1,79,nt
CC(=O)N1CCN(c2ccc([N+](=O)[O-])c(NCc3cccnc3)c2)CC1,-1,30,3
O=S(=O)(NCCNC/C=C/c1ccc(Br)cc1)c1cccc2cnccc12,-3,58,79*
CC(=O)c1cccc(NC(=O)CN(C2CCCCC2)S(=O)(=O)c2ccc(Br)cc2)c1,-1,37,-3
C[C@@H]1CN([C@H](C)CO)C(=O)c2cc(NS(=O)(=O)c3ccc(Cl)cc3)ccc2O[C@@H]1CN(C)Cc1ccc(C(=O)Nc2ccccc2N)cc1,-1,109*,nt
C[C@H]1CN([C@@H](C)CO)C(=O)c2cccc(NS(=O)(=O)c3cn(C)cn3)c2O[C@@H]1CN(C)C(=O)Nc1ccc(C(F)(F)F)cc1,nt,12,nt
COc1ccc(NC(=O)Nc2ccc3c(c2)C(=O)N([C@H](C)CO)C[C@H](C)[C@H](CN(C)Cc2ccc(Cl)c(Cl)c2)OCCCC[C@@H](C)O3)cc1,-4,98*,4
C[C@@H]1CN([C@@H](C)CO)C(=O)c2cccc(NC(=O)Nc3ccc(F)cc3)c2O[C@H]1CN(C)Cc1ccc(C(=O)O)cc1,nt,18,nt
